# Several values for one entry are separate records, joined by “and”; a condition that tells them apart may be missing. Equal values may be shown once. For some assays here: Entries with a potency or affinity are not part of this list.
# What was measured:
# [1] = test system: Staphylococcus aureus; assay: Antibacterial activity against Staphylococcus aureus MRSA ATCC 43300 (CO-ADD:GP_020); MIC in CAMBH media using NBS plates, by Resazurin F(560/590); type: functional; settings: Concentration 20 uM, ASSAY_TEST Inhibition of Bacterial Growth, detection method Resazurin, Fluorescence (ex560/em590), MEDIA CAMHB, plate type 384well, CORNING #3640, time 18 hr
# [2] = test system: Acinetobacter baumannii; assay: Antibacterial activity against Acinetobacter baumannii ATCC 19606 (CO-ADD:GN_034); MIC in CAMBH media using NBS plates, by Resazurin F(560/590); type: functional; settings: Concentration 20 uM, ASSAY_TEST Inhibition of Bacterial Growth, detection method Resazurin, Fluorescence (ex560/em590), MEDIA CAMHB, plate type 384well, CORNING #3640, time 18 hr
# [3] = test system: Escherichia coli; assay: Antibacterial activity against Escherichia coli ATCC 25922 (CO-ADD:GN_001); MIC in CAMBH media using NBS plates, by Resazurin F(560/590); type: functional; settings: Concentration 20 uM, ASSAY_TEST Inhibition of Bacterial Growth, detection method Resazurin, Fluorescence (ex560/em590), MEDIA CAMHB, plate type 384well, CORNING #3640, time 18 hr
# [4] = test system: Klebsiella pneumoniae; settings: Concentration 20 uM, ASSAY_TEST Inhibition of Bacterial Growth, detection method Absorption (OD600), MEDIA CAMHB, plate type 384well, NBS, CORNING #3640, time 18 hr
# [5] = test system: Candida albicans; settings: 20 µM
# [6] = test system: Cryptococcus neoformans; settings: Concentration 20 uM, ASSAY_TEST Inhibition of Fungal Growth, detection method Resazurin, Absorption (OD600-OD570), plate type 384well, NBS, CORNING #3640
smiles,measurement,setting,value
O=C1C(Cl)=C(O)C2(Cl)C(Cl)=C(Cl)C12Cl (centres undefined),Inhibition,[1],15.05%
same,Inhibition,[2],13.34%
same,Inhibition,[3],5.55%
same,Inhibition,[4],11.98%
same,Inhibition,[5],9.34%
same,Inhibition,[6],-12.02%
Oc1ccccc1-c1nnco1 [FENADIAZOLE],Inhibition,[1],4.3%
same,Inhibition,[2],-3.75%
same,Inhibition,[3],4.12%
same,Inhibition,[4],8.02%
same,Inhibition,[5],0.92%
same,Inhibition,[6],-7.26%
Oc1cc(CNC2CCCCC2)c(O)cc1CNC1CCCCC1,Inhibition,[1],1.43%
same,Inhibition,[2],-9.92%
same,Inhibition,[3],2.36%
same,Inhibition,[4],11.38%
same,Inhibition,[5],5.97%
same,Inhibition,[6],-6.29%
O=C(NC(=S)Nc1cc(Cl)ccc1O)c1cccc(Br)c1,Inhibition,[1],15.1%
same,Inhibition,[2],1.75%
same,Inhibition,[3],-0.44%
same,Inhibition,[4],14.73%
same,Inhibition,[5],-2.09%
same,Inhibition,[6],-0.86%
Cn1c([N+](=O)[O-])cnc1N1CCN(c2nncs2)C1=O,Inhibition,[1],0.67%
same,Inhibition,[2],-10.23%
same,Inhibition,[3],2.52%
same,Inhibition,[4],15.88%
same,Inhibition,[5],1.82%
same,Inhibition,[6],-10.17%
CCOC(=O)CC(=O)NC(C)(C)CCCCC(C)(C)NC(=O)CC(=O)OCC,Inhibition,[1],-5.26%
same,Inhibition,[2],-12.04%
same,Inhibition,[3],17.83%
same,Inhibition,[4],13.05%
same,Inhibition,[5],-0.86%
same,Inhibition,[6],-4.13%
CCOCCc1c(O)nc(SC)nc1O,Inhibition,[1],-2.52%
same,Inhibition,[2],-10.74%
same,Inhibition,[3],0.79%
same,Inhibition,[4],7.34%
same,Inhibition,[5],2.01%
same,Inhibition,[6],-12.26%
OC(COc1cccc2ccccc12)CN1CCN(c2ccc(Cl)cc2)CC1 (centres undefined),Inhibition,"[1]; 18 h, 20 µM",7.27% and -7.63%
same,Inhibition,"[2]; 18 h, 20 µM",6.27% and 10.91%
same,Inhibition,[4]; 20 µM,26.3% and 15.3%
same,Inhibition,[5],1.46% and -1.63%
same,Inhibition,[6]; 20 µM,-9.84% and -9.74%
CCC(CC)NCCOC(=O)c1ccc([N+](=O)[O-])cc1,Inhibition,[1],-1.24%
same,Inhibition,[2],-9.59%
same,Inhibition,[3],5.41%
same,Inhibition,[4],5.67%
same,Inhibition,[5],0.5%
same,Inhibition,[6],-8.44%
Cc1ccc(C2C=CC(C#N)=CN2Cc2ccccc2)cc1 (centres undefined),Inhibition,[1],18.9%
same,Inhibition,[2],-15.76%
same,Inhibition,[3],11.73%
same,Inhibition,[4],11.58%
same,Inhibition,[5],-1.48%
same,Inhibition,[6],-7.94%
O=c1n(CC2CO2)c(=O)n(CC2CO2)c(=O)n1CC1CO1 (centres undefined) [TEROXIRONE],Inhibition,[1],0.12%
same,Inhibition,[2],-10.62%
same,Inhibition,[3],4.44%
same,Inhibition,[4],8.68%
same,Inhibition,[5],3.23%
same,Inhibition,[6],-12.57%
O=C(O)/C=C/C(=O)N1Cc2cc3ccccc3nc2C1,Inhibition,[1],3.21%
same,Inhibition,[2],-0.11%
same,Inhibition,[3],-4.23%
same,Inhibition,[4],9.8%
same,Inhibition,[5],1.99%
same,Inhibition,[6],-3.38%
Cc1cccc2c1c1ccc3c(c1n2C)C(=O)C=CC3=O,Inhibition,[1],-3.83%
same,Inhibition,[2],-13.4%
same,Inhibition,[3],14.66%
same,Inhibition,[4],10.43%
same,Inhibition,[5],16.9%
same,Inhibition,[6],1.61%
Cn1c(CO)cnc1-c1ccccc1,Inhibition,[1],2.4%
same,Inhibition,[2],0.07%
same,Inhibition,[3],-8.68%
same,Inhibition,[4],2.59%
same,Inhibition,[5],2.13%
same,Inhibition,[6],-3.98%
O=C(Nc1ccsn1)c1ccc(Cl)cc1Cl,Inhibition,[1],2.74%
same,Inhibition,[2],-9.67%
same,Inhibition,[3],7.73%
same,Inhibition,[4],13.89%
same,Inhibition,[5],3.31%
same,Inhibition,[6],7.18%
O=C(/C=C/c1ccccc1)CC(c1ccccc1)N1CCOCC1 (centres undefined),Inhibition,[1],13.93%
same,Inhibition,[2],0.36%
same,Inhibition,[3],-4.09%
same,Inhibition,[4],21.53%
same,Inhibition,[5],12.7%
same,Inhibition,[6],-9.56%
Cn1c(N)c(/N=N/c2ccc(S(N)(=O)=O)cc2)c(=O)n(C)c1=O,Inhibition,[1],19.52%
same,Inhibition,[2],4.45%
same,Inhibition,[3],15.26%
same,Inhibition,[4],20.82%
same,Inhibition,[5],2.91%
same,Inhibition,[6],-0.3%
Cc1ccc(NC(=O)Nc2nc3ccccc3s2)cc1NC(=O)Nc1nc2ccccc2s1,Inhibition,[1],-1.63%
same,Inhibition,[2],-10.02%
same,Inhibition,[3],17.87%
same,Inhibition,[4],8.92%
same,Inhibition,[5],-2.38%
same,Inhibition,[6],-1.68%
Nc1ncnc(N2CCOCC2)n1,Inhibition,[1],-3.61%
same,Inhibition,[2],-4.78%
same,Inhibition,[3],-0.51%
same,Inhibition,[4],0.72%
same,Inhibition,[5],2.01%
same,Inhibition,[6],-5.84%
COC(=O)Nc1csc2c1NC(=O)CCCC2,Inhibition,[1],9.05%
same,Inhibition,[2],-9.14%
same,Inhibition,[3],10.25%
same,Inhibition,[4],10.74%
same,Inhibition,[5],1.85%
same,Inhibition,[6],-7.13%
Cc1cc(=O)n2nc(-c3ccc(C(C)(C)C)cc3)cc2[nH]1,Inhibition,[1],15.3%
same,Inhibition,[2],0.45%
same,Inhibition,[3],6.17%
same,Inhibition,[4],14.85%
same,Inhibition,[5],4.49%
same,Inhibition,[6],-5.87%
Cc1ccc(S(=O)(=O)N2CC=C(N)N2)cc1,Inhibition,[1],16.25%
same,Inhibition,[2],-10.87%
same,Inhibition,[3],9.9%
same,Inhibition,[4],8.77%
same,Inhibition,[5],-1.38%
same,Inhibition,[6],-12.82%
CC(C)(C)c1ccc(OC(=O)c2ccccc2)cc1,Inhibition,[1],-7.46%
same,Inhibition,[2],6.71%
same,Inhibition,[3],7.42%
same,Inhibition,[4],8.33%
same,Inhibition,[5],9.75%
same,Inhibition,[6],-15.41%
CSC(=NS(=O)(=O)c1ccccc1)NNC(=O)c1c(-c2c(Cl)cccc2Cl)noc1C,Inhibition,[1],2.63%
same,Inhibition,[2],2.35%
same,Inhibition,[3],-1.44%
same,Inhibition,[4],10.18%
same,Inhibition,[5],6.77%
same,Inhibition,[6],-2.9%
Cc1cc(=O)n2c3c(c4c(cc13)c(CN(C)C)cc(=O)n4C)OC2.Cl,Inhibition,[1],-3.31%
same,Inhibition,[2],19.85%
same,Inhibition,[3],6.04%
same,Inhibition,[4],7.61%
same,Inhibition,[5],-0.27%
same,Inhibition,[6],-11%

# From ChEMBL document CHEMBL4296182, “CO-ADD screening of NIH NCI Diversity Set V”
